Key:
Assay in all cases: DAPPL (digital affinity profiling via proximity ligation, sequencing); 10 mM Tris-HCl pH 7.5, 50 mM NaCl, 1 mM DTT, 4% glycerol, room temperature, 30 min; GST-TFs on glutathione beads, 16-mer random dsDNA library, 0.1% formaldehyde crosslink after washing; high values mean tight binding
[1] = target: T1, FEV (Homo sapiens, UniProt Q99581 1-238); conditions: protein: recombinant; tags: N-terminal GST; dsDNA, one strand shown
T1 sequence: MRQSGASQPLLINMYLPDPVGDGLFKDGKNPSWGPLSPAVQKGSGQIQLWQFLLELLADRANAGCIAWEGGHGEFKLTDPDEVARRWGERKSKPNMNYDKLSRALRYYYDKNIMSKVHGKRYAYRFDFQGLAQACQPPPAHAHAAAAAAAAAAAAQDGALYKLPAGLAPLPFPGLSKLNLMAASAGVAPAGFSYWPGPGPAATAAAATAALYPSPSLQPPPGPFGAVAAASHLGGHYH
Outline: (§1)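 After expression in yeast as GST fusions, human transcription factors were bound to glutathione beads, DNA-barcoded and mixed with a tag-only sample. The pools were incubated with 200 nmole of a 16-mer random double-stranded DNA library in Tris/NaCl/DTT/glycerol buffer (30 min, room temperature), washed and crosslinked with 0.1% formaldehyde. Proximity ligation with BsaI/T4 ligase ran for 1 h at 37 °C, before PCR amplification and sequencing on an Illumina NextSeq500. Binding signal is a hexamer's read frequency for a factor divided by its frequency for the tag-only sample.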

[2] = target: ETV5 (Homo sapiens, UniProt P41161 1-510); conditions: protein: recombinant; tags: N-terminal GST; dsDNA, one strand shown
Outline: as §1

[3] = target: HSF1 (Homo sapiens, UniProt Q00613 1-529); conditions: protein: recombinant; tags: N-terminal GST; chain copies: 3; dsDNA, one strand shown
Outline: as §1

[4] = target: T2, SPIC (Homo sapiens, UniProt Q8N5J4 1-248); conditions: protein: recombinant; tags: N-terminal GST; dsDNA, one strand shown
T2 sequence: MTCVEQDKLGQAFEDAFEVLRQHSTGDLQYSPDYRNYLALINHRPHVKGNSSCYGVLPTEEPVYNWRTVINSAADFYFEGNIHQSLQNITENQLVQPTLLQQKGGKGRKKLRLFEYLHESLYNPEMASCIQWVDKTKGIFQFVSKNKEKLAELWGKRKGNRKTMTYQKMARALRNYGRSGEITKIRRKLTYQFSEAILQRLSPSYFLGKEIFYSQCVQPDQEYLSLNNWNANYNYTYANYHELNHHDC
Outline: as §1

[5] = target: ELF4 (Homo sapiens, UniProt Q99607 1-663); conditions: protein: recombinant; tags: N-terminal GST; dsDNA, one strand shown
Outline: as §1

[6] = target: T3, ELK4 (Homo sapiens, UniProt P28324-2 1-405); conditions: protein: recombinant; tags: N-terminal GST; dsDNA, one strand shown
T3 sequence: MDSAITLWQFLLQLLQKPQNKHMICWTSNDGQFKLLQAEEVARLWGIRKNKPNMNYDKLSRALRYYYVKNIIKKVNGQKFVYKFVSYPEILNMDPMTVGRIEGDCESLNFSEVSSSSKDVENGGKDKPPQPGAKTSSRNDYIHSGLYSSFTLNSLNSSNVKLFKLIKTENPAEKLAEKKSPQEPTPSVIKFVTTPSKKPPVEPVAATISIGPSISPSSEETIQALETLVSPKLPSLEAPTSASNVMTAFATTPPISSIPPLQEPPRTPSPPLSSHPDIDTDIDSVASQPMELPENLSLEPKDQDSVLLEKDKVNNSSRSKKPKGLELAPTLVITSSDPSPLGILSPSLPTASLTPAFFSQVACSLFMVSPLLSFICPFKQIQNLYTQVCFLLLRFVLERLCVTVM
Outline: as §1

[7] = target: T4, ETV2 (Homo sapiens, UniProt O00321 1-342); conditions: protein: recombinant; tags: N-terminal GST; dsDNA, one strand shown
T4 sequence: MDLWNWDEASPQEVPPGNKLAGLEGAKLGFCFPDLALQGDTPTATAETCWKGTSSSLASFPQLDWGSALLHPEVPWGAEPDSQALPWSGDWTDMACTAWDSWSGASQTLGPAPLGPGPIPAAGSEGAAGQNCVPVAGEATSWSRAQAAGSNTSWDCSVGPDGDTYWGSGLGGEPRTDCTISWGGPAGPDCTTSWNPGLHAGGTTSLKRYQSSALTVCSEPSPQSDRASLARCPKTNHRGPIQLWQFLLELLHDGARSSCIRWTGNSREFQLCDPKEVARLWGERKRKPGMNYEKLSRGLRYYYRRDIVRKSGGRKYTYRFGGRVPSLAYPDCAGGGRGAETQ
Outline: as §1

[8] = target: T5, ELF3 (Homo sapiens, UniProt P78545 1-371); conditions: protein: recombinant; tags: N-terminal GST; dsDNA, one strand shown
T5 sequence: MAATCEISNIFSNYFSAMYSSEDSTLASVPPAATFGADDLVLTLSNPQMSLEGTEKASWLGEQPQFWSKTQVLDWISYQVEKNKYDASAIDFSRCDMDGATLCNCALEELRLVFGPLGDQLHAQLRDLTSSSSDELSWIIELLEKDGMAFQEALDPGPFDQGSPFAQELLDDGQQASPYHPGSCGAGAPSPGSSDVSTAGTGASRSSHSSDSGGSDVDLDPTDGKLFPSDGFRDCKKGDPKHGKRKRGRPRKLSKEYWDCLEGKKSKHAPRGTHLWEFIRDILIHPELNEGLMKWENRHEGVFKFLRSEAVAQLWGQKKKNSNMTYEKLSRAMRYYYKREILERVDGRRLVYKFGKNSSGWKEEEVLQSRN
Outline: as §1

[9] = target: CRX (Homo sapiens, UniProt O43186 1-299); conditions: protein: recombinant; tags: N-terminal GST; dsDNA, one strand shown
Outline: as §1

[10] = target: ETV1 (Homo sapiens, UniProt P50549 1-477); conditions: protein: recombinant; tags: N-terminal GST; dsDNA, one strand shown
Outline: as §1

[11] = target: T6, ERF (Homo sapiens, UniProt P50548 1-548); conditions: protein: recombinant; tags: N-terminal GST; dsDNA, one strand shown
T6 sequence: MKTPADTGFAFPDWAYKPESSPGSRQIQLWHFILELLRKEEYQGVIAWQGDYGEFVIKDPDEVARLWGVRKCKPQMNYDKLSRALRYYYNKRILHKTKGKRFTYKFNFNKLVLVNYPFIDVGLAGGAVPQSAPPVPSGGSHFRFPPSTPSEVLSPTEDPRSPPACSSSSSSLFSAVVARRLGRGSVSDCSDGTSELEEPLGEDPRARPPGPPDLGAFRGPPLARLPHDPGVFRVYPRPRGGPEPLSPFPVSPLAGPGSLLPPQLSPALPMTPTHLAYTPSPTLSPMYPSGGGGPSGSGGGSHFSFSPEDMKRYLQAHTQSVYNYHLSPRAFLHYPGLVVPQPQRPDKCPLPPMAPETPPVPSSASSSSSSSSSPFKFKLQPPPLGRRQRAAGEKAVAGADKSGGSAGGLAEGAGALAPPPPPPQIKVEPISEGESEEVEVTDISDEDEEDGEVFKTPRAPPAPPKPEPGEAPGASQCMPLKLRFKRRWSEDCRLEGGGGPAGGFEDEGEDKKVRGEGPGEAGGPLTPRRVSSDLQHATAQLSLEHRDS
Outline: as §1

[12] = target: T7, ETV3L (Homo sapiens, UniProt Q6ZN32 1-361); conditions: protein: recombinant; tags: N-terminal GST; dsDNA, one strand shown
T7 sequence: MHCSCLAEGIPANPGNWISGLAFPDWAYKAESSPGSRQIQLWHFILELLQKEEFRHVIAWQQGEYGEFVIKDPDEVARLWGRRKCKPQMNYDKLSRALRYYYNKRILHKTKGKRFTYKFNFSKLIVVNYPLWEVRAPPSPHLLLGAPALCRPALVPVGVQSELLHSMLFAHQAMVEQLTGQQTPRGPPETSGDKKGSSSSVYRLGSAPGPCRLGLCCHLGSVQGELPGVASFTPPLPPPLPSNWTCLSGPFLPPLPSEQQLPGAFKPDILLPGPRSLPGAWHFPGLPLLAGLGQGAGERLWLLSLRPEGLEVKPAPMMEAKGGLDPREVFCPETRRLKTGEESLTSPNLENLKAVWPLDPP
Outline: as §1

[13] = target: T8, ETS2 (Homo sapiens, UniProt P15036 1-469); conditions: protein: recombinant; tags: N-terminal GST; dsDNA, one strand shown
T8 sequence: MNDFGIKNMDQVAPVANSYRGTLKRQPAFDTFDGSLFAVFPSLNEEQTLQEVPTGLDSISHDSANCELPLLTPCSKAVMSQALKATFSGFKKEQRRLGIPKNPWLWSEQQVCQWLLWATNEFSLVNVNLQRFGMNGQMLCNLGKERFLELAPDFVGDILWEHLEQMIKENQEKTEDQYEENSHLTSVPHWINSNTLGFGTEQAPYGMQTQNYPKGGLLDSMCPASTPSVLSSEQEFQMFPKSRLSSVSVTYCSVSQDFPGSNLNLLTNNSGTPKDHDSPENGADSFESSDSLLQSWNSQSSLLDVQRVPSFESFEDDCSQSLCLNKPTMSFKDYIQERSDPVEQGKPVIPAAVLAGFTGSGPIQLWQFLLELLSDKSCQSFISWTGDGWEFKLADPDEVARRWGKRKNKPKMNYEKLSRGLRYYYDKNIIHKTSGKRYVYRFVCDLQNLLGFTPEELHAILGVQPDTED
Outline: as §1

[14] = target: T9, SPDEF (Homo sapiens, UniProt O95238 1-335); conditions: protein: recombinant; tags: N-terminal GST; dsDNA, one strand shown
T9 sequence: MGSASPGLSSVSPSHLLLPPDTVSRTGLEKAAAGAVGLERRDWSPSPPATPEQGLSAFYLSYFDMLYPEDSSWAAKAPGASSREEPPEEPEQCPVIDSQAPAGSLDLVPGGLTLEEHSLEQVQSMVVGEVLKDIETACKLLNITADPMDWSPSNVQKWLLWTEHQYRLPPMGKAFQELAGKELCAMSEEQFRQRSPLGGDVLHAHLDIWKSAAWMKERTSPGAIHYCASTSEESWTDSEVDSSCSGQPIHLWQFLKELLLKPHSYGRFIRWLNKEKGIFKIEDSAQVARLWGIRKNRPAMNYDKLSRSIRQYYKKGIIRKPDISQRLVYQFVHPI
Outline: as §1

[15] = target: T10, ETV7 (Homo sapiens, UniProt Q9Y603 1-341); conditions: protein: recombinant; tags: N-terminal GST; dsDNA, one strand shown
T10 sequence: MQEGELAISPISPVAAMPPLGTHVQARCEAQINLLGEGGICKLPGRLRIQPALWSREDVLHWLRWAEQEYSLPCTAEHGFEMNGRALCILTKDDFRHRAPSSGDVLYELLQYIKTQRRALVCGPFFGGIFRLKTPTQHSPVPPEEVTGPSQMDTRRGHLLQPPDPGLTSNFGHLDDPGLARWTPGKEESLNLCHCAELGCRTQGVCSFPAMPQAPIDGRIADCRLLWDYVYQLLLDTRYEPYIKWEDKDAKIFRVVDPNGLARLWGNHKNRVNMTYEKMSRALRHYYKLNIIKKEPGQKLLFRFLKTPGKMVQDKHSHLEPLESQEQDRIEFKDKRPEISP
Outline: as §1

[16] = target: T11, ELF5 (Homo sapiens, UniProt Q9UKW6-2 1-255); conditions: protein: recombinant; tags: N-terminal GST; dsDNA, one strand shown
T11 sequence: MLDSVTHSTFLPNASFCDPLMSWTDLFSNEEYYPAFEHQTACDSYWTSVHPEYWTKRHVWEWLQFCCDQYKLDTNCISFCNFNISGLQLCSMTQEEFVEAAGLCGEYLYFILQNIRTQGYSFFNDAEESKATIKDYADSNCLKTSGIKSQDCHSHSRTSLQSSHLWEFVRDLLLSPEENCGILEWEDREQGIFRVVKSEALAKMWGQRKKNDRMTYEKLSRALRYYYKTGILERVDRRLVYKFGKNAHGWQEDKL
Outline: as §1

[17] = target: T12, ETV3 (Homo sapiens, UniProt P41162-2 1-143); conditions: protein: recombinant; tags: N-terminal GST; dsDNA, one strand shown
T12 sequence: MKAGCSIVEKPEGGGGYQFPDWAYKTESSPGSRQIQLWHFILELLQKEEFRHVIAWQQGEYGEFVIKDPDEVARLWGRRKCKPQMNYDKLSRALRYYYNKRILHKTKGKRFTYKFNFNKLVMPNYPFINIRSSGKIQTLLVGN
Outline: as §1

[18] = target: ETV6 (Homo sapiens, UniProt P41212 1-452); conditions: protein: recombinant; tags: N-terminal GST; dsDNA, one strand shown
Outline: as §1

ELF4, sequence (Q99607 whole entry): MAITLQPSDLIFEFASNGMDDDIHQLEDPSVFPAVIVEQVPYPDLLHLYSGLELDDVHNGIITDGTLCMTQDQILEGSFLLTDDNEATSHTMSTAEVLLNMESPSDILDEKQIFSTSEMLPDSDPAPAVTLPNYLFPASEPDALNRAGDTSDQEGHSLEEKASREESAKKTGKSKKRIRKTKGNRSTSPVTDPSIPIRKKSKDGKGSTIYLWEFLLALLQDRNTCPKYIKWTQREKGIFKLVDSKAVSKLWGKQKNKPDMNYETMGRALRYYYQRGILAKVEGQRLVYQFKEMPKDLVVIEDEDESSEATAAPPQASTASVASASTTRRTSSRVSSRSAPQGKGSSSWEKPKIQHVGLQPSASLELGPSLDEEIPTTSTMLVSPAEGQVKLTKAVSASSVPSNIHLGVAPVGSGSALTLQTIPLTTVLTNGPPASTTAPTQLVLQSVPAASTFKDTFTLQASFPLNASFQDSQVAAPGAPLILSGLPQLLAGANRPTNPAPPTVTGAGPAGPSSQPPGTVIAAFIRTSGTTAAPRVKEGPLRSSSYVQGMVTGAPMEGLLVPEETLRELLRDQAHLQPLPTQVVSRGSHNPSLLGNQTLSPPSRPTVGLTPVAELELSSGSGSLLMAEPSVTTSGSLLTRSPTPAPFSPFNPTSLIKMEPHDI
ETV1, sequence (P50549 whole entry): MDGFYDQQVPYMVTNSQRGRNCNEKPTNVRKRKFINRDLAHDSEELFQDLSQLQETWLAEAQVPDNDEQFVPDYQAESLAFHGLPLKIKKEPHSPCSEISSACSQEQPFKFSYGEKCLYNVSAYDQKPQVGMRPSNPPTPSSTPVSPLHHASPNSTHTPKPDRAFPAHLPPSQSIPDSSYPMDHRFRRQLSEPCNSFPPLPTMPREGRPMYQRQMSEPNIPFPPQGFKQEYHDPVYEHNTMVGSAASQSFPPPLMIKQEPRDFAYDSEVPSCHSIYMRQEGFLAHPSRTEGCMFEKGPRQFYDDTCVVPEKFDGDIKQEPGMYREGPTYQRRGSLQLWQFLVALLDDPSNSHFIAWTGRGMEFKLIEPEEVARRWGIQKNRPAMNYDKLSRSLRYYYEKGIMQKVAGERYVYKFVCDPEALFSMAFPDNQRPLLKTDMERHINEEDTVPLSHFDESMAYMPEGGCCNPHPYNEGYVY
HSF1, sequence (Q00613 whole entry): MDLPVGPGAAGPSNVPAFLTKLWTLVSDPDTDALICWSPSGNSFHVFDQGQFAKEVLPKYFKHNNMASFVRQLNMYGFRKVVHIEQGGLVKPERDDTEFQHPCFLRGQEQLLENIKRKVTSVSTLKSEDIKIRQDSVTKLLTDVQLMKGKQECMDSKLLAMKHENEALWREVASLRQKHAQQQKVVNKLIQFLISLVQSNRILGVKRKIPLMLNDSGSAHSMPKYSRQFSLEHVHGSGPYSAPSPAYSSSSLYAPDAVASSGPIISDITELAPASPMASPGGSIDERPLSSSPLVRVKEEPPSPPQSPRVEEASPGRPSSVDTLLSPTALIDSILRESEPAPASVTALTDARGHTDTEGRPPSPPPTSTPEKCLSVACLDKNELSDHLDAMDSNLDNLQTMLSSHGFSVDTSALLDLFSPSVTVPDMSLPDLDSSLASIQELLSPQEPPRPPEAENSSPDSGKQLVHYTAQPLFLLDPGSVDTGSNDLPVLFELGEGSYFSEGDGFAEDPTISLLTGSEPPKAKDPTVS
ETV5, sequence (P41161 whole entry): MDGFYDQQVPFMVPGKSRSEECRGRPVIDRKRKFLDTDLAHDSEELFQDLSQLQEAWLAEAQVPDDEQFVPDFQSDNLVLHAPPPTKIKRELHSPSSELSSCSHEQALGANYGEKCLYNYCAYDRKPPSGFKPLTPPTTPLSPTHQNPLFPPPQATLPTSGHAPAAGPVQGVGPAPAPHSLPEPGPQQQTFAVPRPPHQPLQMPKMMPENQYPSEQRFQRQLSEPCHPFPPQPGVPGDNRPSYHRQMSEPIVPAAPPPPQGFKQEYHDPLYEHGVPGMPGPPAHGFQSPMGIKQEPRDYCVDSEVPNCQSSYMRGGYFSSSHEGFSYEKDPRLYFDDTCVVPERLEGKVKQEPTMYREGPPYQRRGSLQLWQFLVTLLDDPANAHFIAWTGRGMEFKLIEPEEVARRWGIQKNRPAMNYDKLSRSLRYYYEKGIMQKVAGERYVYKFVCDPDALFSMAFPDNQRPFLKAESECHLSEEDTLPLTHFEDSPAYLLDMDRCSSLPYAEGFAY
CRX, sequence (O43186 whole entry): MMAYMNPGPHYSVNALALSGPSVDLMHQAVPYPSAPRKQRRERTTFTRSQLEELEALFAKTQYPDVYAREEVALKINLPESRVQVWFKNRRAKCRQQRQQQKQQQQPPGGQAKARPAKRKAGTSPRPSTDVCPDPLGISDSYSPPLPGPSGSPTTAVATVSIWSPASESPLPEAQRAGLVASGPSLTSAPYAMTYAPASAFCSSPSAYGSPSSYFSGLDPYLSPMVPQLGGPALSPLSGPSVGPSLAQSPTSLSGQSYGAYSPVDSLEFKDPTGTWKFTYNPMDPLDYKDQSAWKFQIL
ETV6, sequence (P41212 whole entry): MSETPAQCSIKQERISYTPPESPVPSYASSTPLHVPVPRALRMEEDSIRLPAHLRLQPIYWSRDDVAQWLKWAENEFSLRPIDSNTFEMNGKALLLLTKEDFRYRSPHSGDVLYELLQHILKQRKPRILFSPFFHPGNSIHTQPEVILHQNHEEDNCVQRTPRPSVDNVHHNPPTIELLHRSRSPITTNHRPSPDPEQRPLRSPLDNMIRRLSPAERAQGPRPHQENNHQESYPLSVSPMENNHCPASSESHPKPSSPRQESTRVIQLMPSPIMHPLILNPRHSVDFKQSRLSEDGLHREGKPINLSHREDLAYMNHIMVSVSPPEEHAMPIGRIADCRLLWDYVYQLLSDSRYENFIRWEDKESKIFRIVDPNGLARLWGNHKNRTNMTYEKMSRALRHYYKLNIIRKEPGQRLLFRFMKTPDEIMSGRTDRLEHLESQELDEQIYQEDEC

TTGATG
binding signal [1]: 1.52 fold enrichment (6-mer frequency, TF over GST control)
binding signal [2]: 1.73 fold enrichment (6-mer frequency, TF over GST control)
binding signal [3]: 1.43 fold enrichment (6-mer frequency, TF over GST control)
binding signal [4]: 1.59 fold enrichment (6-mer frequency, TF over GST control)
binding signal [5]: 1.63 fold enrichment (6-mer frequency, TF over GST control)
binding signal [6]: 1.52 fold enrichment (6-mer frequency, TF over GST control)
binding signal [7]: 1.53 fold enrichment (6-mer frequency, TF over GST control)
binding signal [8]: 1.81 fold enrichment (6-mer frequency, TF over GST control)
binding signal [9]: 1.5 fold enrichment (6-mer frequency, TF over GST control)
binding signal [10]: 1.67 fold enrichment (6-mer frequency, TF over GST control)
binding signal [11]: 1.66 fold enrichment (6-mer frequency, TF over GST control)
binding signal [12]: 1.59 fold enrichment (6-mer frequency, TF over GST control)
binding signal [13]: 1.58 fold enrichment (6-mer frequency, TF over GST control)
binding signal [14]: 1.51 fold enrichment (6-mer frequency, TF over GST control)
binding signal [15]: 1.45 fold enrichment (6-mer frequency, TF over GST control)
binding signal [16]: 1.6 fold enrichment (6-mer frequency, TF over GST control)
binding signal [17]: 1.43 fold enrichment (6-mer frequency, TF over GST control)
binding signal [18]: 1.57 fold enrichment (6-mer frequency, TF over GST control)

— paper PMC7862700, “An all-to-all approach to the identification of sequence-specific readers for epigenetic DNA modifications on cytosine”
